Assay [1] is described as follows: inhibitors of TNFa-induced NFkB p65 translocation, primary screen, imaging, HUVEC, MLSMR starter and 10KST1 sets (AID 438;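 active means inhibition above 20% together with a positive visual image hit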;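 further: compound added about 3h40 before a 20 min TNFalpha stimulation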;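 on inhibition: signal is the nuclear over cytoplasmic p65 intensity ratio per well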). The following applies: HUVEC TNFa-induced p65 nuclear translocation; cell count: measured here: nuclei count (cytotoxicity indicator), at 2.08 µM; inhibition: at 2 µM, stronger effect = higher value, 0% TNFa-plus-vehicle, 100% no-TNFa wells.
The nature of assay [2]: reduction of polyQ htt aggregates in cells – imaging, exon1htt(103Q)mCFP cells, high-content imaging, primary screen (AID 483;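 active means visual image review flags a hit and inhibition of aggregation exceeds 20%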;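 further: compound exposure lasted 3 days before fixation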;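 on nuclei count: percent of the per-plate median nuclei count of sample wells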). The conditions noted are these: exon1htt(103Q)mCFP cell line, aggregate imaging, at 2 µM; inhibition of aggregation: stronger effect = higher value; nuclei count: measured here: cell count, toxicity.
Assay [3] is described as follows: endothelial E-selectin expression blockers – imaging, HUVEC, immunofluorescence, MLSMR starter and 10KST1 sets, primary screen (AID 487;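 active means visually confirmed hit in the image check and inhibition above 20%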;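 on inhibition: signal is fraction of cell area covered by stained E-selectin grains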;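 on nuclei count: 100% = median nuclei count of all wells on the same plate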). The following applies: HUVEC TNFalpha-induced E-selectin immunofluorescence imaging, at 2 µM; inhibition: stronger effect = higher value; nuclei count: measured here: cell number, toxicity.
Assay [4] has as its target Voltage-gated potassium channel subunit beta-2 (Rattus norvegicus) (UniProt P62483). Briefly: inhibitors of rat Kvbeta2 reductase activity – biochemical, NADPH fluorescence, primary screen (AID 622).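 Further: slope of raw intensity against log time taken from 70 to 1610 s.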 The following applies: recombinant KvBeta, 4-cyanobenzaldehyde reduction, at 10 µM, stronger effect = higher value.
Assay [5] has the same target. Briefly: enhancers of rat Kvbeta2 NADPH turnover – biochemical, NADPH fluorescence, primary screen (AID 623;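 active means NADPH fluorescence slope more negative than the mean of all samples by about 3 SD, 99.7% confidence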;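 further: fluorescence intensity change per second fitted from 20 to 320 s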). The following applies: Recombinant KvBeta, NADPH fluorescence decrease slope, 10 min; at 10 µM; stronger effect = lower value.
Assay [6] concerns the target Alpha-2C adrenergic receptor (Homo sapiens) (UniProt P18825). Briefly: compounds altering alpha2C-coupled GIRK flux – cell-based, HEK293 alpha2C/GIRK1/2, thallium flux, primary screen (AID 624;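 active means fluorescence slope after compound addition differing from the mean of all screened samples at 99.7% confidence, in either direction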;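 further: slope of fluorescence ratio to pre-addition baseline per second over 15 to 24 s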). The following applies: thallium flux BTC fluorescence, at 10 µM, actives lie on both sides.
The nature of assay [7]: blockers of RIG-like receptor reporter activation – cell-based, Sendai virus stimulus, luciferase, 10K MLSCN set, TLR/RLR signaling modifier project, primary screen (AID 602276;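 active means inhibition at or above 50% at 10 µM; inactive means inhibition below 50%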;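 further: firefly luciferase from ISG56 promoter only with Renilla not read in this screen; 0% = Sendai virus plus DMSO and 100% = medium plus DMSO without virus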). The conditions noted are these: HEK293 RL24 IRF3 luciferase reporter, at 10 µM, stronger effect = higher value. Background: In a reporter assay the amount or activity of a reporter protein is the signal.
Assay [8] is described as follows: TLR3 IRF3 reporter activation blockers – cell-based, poly I:C stimulus, luciferase, 10K MLSCN set, primary screen (AID 602277;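 active means inhibition of the reporter signal at or above 50%; inactive means inhibition below 50%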). The conditions noted are these: HEK293-TLR3 RL24 IRF3 luciferase reporter, at 10 µM, stronger effect = higher value.

As usually defined, the inhibition is the relative decrease from the control value, in per cent.

Calls of active or inactive are those of the source.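 How the source made its calls, unless noted: active means fluorescence slope higher than the sample average by over 3 SD (cut at about -0.22 in these data, passing the limit was not always enough); inactive means the rest.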

Sequence of Alpha-2C adrenergic receptor (Homo sapiens) (P18825 whole entry, looked up): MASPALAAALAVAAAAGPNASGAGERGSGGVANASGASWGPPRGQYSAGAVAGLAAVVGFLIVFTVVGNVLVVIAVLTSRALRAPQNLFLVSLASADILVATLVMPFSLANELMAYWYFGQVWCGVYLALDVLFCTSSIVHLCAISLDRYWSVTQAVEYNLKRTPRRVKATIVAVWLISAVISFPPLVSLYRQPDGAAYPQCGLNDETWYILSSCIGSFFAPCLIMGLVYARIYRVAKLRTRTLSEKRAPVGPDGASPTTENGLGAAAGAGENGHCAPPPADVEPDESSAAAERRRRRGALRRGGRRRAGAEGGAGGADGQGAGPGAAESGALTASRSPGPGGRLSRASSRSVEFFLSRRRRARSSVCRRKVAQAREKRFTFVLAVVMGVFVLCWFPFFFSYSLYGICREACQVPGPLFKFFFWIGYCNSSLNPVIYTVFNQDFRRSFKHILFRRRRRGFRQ
Sequence of Voltage-gated potassium channel subunit beta-2 (Rattus norvegicus) (P62483 whole entry, looked up): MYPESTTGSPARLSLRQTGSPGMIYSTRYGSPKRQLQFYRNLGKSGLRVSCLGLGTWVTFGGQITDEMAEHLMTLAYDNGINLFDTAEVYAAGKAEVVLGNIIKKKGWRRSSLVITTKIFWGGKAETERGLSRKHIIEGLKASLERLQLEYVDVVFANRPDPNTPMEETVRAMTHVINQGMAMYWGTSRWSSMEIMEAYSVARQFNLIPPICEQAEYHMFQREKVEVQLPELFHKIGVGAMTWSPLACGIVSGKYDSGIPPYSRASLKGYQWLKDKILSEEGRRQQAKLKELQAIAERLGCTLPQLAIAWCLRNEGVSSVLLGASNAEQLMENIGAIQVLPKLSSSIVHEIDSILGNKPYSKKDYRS

With `Cc1cc(C(=O)OCCO)c(C#N)c(N)n1`, the cell count in assay [1] is 299. Also, the inhibition is 8.5% (inactive) in assay [1], -31.1% (inactive) in assay [3], 16.3% (inactive) in assay [7] and 18.4% (inactive) in assay [8]. Moreover, in assay [2], the inhibition of aggregation was 9.5% (inactive). The nuclei count in assay [2] amounted to 106%; in assay [3], 128%. Moreover, the fluorescence slope in assay [4] is -0.132 (active). In assay [5], the NADPH fluorescence slope was 1.2e-05 (inactive). In assay [6], the slope was 0.00497 (inactive).
For `O=C(Cn1c(=O)n(CC2CCCO2)c(=O)c2ccccc21)c1ccccc1` (centres undefined), in assay [1], the cell count is 361. Also, the inhibition in assay [1] was 4.4% (inactive); in assay [3] it was 4.5% (inactive); in assay [7] it was 10.8% (inactive); in assay [8], 16.3% (inactive). Besides, the inhibition of aggregation in assay [2] was 1.4% (inactive). Besides, the nuclei count in assay [2] turned out to be 103%; in assay [3], 111%. Also, in assay [4], the fluorescence slope was -0.51 (inactive). Further, in assay [5], the NADPH fluorescence slope is -3.9e-05 (inactive). Besides, the slope in assay [6] is 0.00589 (inactive).
On to `O=S(=O)(NCc1ccccc1)c1ccc2c(c1)OCCO2`, for which the cell count in assay [1] is 454. Moreover, the inhibition is -10.7% (inactive) in assay [1], -117% (inactive) in assay [3], -0.346% (inactive) in assay [7] and -1.95% (inactive) in assay [8]. For the same compound, the inhibition of aggregation in assay [2] was -10.8% (inactive). Besides, the nuclei count came to 100% in assay [2] and 121% in assay [3]. Further, the fluorescence slope in assay [4] is -0.599 (inactive). Further, the NADPH fluorescence slope in assay [5] is -3.9e-05 (inactive). Also, the slope in assay [6] is 0.00569 (inactive).
In the case of `COC(=O)c1ccc(CSc2nc3c(cnn3-c3ccc(F)cc3)c(=O)[nH]2)o1`, the cell count in assay [1] came out at 653. Also, the inhibition in assay [1] is -12.7% (inactive); in assay [3] it was -44.8% (inactive); in assay [7] it was -5.97% (inactive); in assay [8], 18.8% (inactive). Also, the inhibition of aggregation in assay [2] was -1.4% (inactive). Also, the nuclei count in assay [2] amounted to 106%; in assay [3], 113%. Also, the fluorescence slope in assay [4] is -0.545 (inactive). For the same compound, the NADPH fluorescence slope in assay [5] is 5.2e-05 (inactive). Besides, the slope in assay [6] was 0.00536 (inactive).
With `O=C(Nc1ccncc1)c1cccc(F)c1`, the cell count in assay [1] was determined as 559. Further, the inhibition in assay [1] is -6.9% (inactive); in assay [3] it was -13.5% (inactive); in assay [7], 12.9% (inactive); in assay [8], 13.8% (inactive). Further, the inhibition of aggregation in assay [2] is -1.2% (inactive). The nuclei count turned out to be 95.4% in assay [2] and 68.8% in assay [3]. Moreover, in assay [4], the fluorescence slope was -0.375 (inactive). For the same compound, in assay [5], the NADPH fluorescence slope was -4.9e-05 (inactive). Moreover, the slope in assay [6] was 0.00567 (inactive).
Regarding `O=C(Nc1nccs1)c1cccc(NC(=O)C2CC2)c1`, the cell count in assay [1] was determined as 411. Besides, the inhibition was -0.5% (inactive) in assay [1], -19% (inactive) in assay [3], 2.3% (inactive) in assay [7] and -13.6% (inactive) in assay [8]. In addition, in assay [2], the inhibition of aggregation was -6.6% (inactive). Moreover, the nuclei count was found to be 98% in assay [2] and 116% in assay [3]. Also, the fluorescence slope in assay [4] was -0.409 (inactive). In assay [5], the NADPH fluorescence slope was -3.4e-05 (inactive). The slope in assay [6] is 0.00472 (inactive).
As to `O=C(O)c1ccc2c3c(ncnc13)-c1ccccc1C2=O`, the cell count in assay [1] is 336. For the same compound, the inhibition is -10.1% (inactive) in assay [1], -34.1% (inactive) in assay [3], 18.4% (inactive) in assay [7] and 26.7% (inactive) in assay [8]. Also, the inhibition of aggregation in assay [2] was -50.8% (inactive). Further, the nuclei count came to 9.6% in assay [2] and 93% in assay [3]. In assay [4], the fluorescence slope was -0.155 (inactive). Moreover, the NADPH fluorescence slope in assay [5] was -4.9e-06 (inactive). In assay [6], the slope is 0.0028 (inactive).
Turning to `Cc1cc(=O)n(CCO)c(O)c1C#N`, the cell count in assay [1] was 735. Also, the inhibition in assay [1] was 0.3% (inactive); in assay [3], -22.2% (inactive); in assay [7], 18.6% (inactive); in assay [8], 15% (inactive). For the same compound, the inhibition of aggregation in assay [2] is -6.8% (inactive). Besides, the nuclei count in assay [2] worked out at 94%; in assay [3], 110%. In assay [4], the fluorescence slope is -0.351 (inactive). Besides, the NADPH fluorescence slope in assay [5] was 8.2e-06 (inactive). For the same compound, the slope in assay [6] is 0.00309 (inactive).
On to `Cc1cccc(NC(=O)CC(C)(C)C)c1`, for which, in assay [1], the cell count was found to be 349. Besides, the inhibition in assay [1] is -6.6% (inactive); in assay [3], -1.1% (inactive); in assay [7] it was 10.5% (inactive); in assay [8], 6.01% (inactive). In addition, the inhibition of aggregation in assay [2] is 12% (inactive). In addition, the nuclei count in assay [2] was found to be 95.6%; in assay [3] it was 99.8%. The fluorescence slope in assay [4] is -0.369 (inactive). Also, the NADPH fluorescence slope in assay [5] is 2.2e-05 (inactive). Further, in assay [6], the slope is 0.00657 (inactive).
As to `Cc1ccc(-n2c3c(cc(C(=O)NCCCN4CCOCC4)c2=O)C(=O)CC(C)(C)C3)cc1`, the cell count in assay [1] was 349. The inhibition is -0.6% (inactive) in assay [1], -65.9% (inactive) in assay [3], -1.07% (inactive) in assay [7] and 36.9% (inactive) in assay [8]. In addition, the inhibition of aggregation in assay [2] was -1.3% (inactive). Besides, the results for the nuclei count in assay [2] and in assay [3] were 57% and 117%, respectively. The fluorescence slope in assay [4] was -0.58 (inactive). Moreover, in assay [5], the NADPH fluorescence slope was 9.1e-06 (inactive). Also, in assay [6], the slope is 0.00654 (inactive).
Take `O=C(CN(C(=O)CCNC(=O)c1ccco1)c1ccccc1)NC1CCCC1`: the cell count in assay [1] is 311. Further, the inhibition is -7.8% (inactive) in assay [1], -61.7% (inactive) in assay [3], -10.7% (inactive) in assay [7] and -6.31% (inactive) in assay [8]. Besides, in assay [2], the inhibition of aggregation was 27.1% (inactive). The nuclei count in assay [2] came to 93.4%; in assay [3] it was 113%. Besides, the fluorescence slope in assay [4] is -0.542 (inactive). The NADPH fluorescence slope in assay [5] is 2.6e-05 (inactive). For the same compound, the slope in assay [6] is 0.00484 (inactive).
Take `C/C=C/COC(=O)c1[nH]c2c(c1C)C(=O)CC(c1ccco1)C2` (centres undefined): the cell count in assay [1] worked out at 582. Also, the inhibition in assay [1] was 13.8% (inactive); in assay [3], -141% (inactive); in assay [7], 25.7% (inactive); in assay [8], 82.7% (active). Besides, the inhibition of aggregation in assay [2] was 4.4% (inactive). For the same compound, the nuclei count in assay [2] is 3.3%; in assay [3], 97%. In assay [4], the fluorescence slope is -0.496 (inactive). In addition, in assay [5], the NADPH fluorescence slope is -1.1e-06 (inactive). Moreover, the slope in assay [6] is 0.00708 (inactive).
For `O=c1[nH]c(/C(=N\O)c2ccccc2)no1`, the cell count in assay [1] is 462. For the same compound, the inhibition was 2% (inactive) in assay [1], -11.8% (inactive) in assay [3], 7.11% (inactive) in assay [7] and 24.8% (inactive) in assay [8]. For the same compound, in assay [2], the inhibition of aggregation is -5% (inactive). Besides, the nuclei count in assay [2] is 109%; in assay [3], 111%. The fluorescence slope in assay [4] is -0.421 (inactive). Further, the NADPH fluorescence slope in assay [5] is -0.000106 (inactive). For the same compound, the slope in assay [6] is 0.00496 (inactive).
Turning to `COc1ccc(N2CCN(Cc3nc4c(c(=O)n(C)c(=O)n4C)n3Cc3ccccc3C)CC2)cc1`, in assay [1], the cell count turned out to be 719. Further, the inhibition in assay [1] was -14% (inactive); in assay [3] it was -7.8% (inactive); in assay [7], 14.4% (inactive); in assay [8], 39.9% (inactive). Besides, the inhibition of aggregation in assay [2] was 5.8% (inactive). The figures for the nuclei count in assay [2] and in assay [3] were 100% and 129%, respectively. The fluorescence slope in assay [4] is -0.428 (inactive). Further, the NADPH fluorescence slope in assay [5] is -2.3e-05 (inactive). Besides, in assay [6], the slope is 0.00487 (inactive).

The values above are taken from PubChem BioAssay.
